Source: PubChem BioAssay (Broad Institute)
EZH2 inh = EZH2 (human) methyltransferase inhibition; Q15910; PRC2 H3K27 methylation, DELFIA TRF, 1 h; inhibition, % at 12.5 µM; actives 0.35% (n = 57,000); AID 651548;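 active means mean inhibition of replicates at least 50% and every single replicate also reaching 50%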;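 further: dimethyl H3K27 on biotinylated H3 21-44 peptide detected by antibody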
Target sequence (Q15910 whole entry, looked up): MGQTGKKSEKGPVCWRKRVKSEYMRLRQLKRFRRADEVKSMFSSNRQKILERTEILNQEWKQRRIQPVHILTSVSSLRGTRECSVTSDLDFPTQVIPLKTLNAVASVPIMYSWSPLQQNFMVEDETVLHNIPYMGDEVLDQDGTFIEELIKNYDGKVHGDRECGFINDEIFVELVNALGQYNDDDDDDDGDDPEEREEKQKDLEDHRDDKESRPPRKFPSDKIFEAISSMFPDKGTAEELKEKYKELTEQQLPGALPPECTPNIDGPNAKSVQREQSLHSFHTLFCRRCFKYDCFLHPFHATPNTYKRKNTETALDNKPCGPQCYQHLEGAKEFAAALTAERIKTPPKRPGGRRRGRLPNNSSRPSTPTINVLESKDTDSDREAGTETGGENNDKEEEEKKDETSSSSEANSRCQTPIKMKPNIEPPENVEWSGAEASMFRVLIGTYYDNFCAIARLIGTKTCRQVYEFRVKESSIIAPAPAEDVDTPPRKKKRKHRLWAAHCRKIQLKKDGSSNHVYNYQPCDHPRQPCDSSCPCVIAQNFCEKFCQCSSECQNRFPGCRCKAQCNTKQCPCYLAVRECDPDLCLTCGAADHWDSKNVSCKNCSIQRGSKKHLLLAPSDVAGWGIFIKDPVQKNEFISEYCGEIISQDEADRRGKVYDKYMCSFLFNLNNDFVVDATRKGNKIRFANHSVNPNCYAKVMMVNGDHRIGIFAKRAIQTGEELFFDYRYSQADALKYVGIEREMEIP
Each line names hits and unclear results; the compound was inactive in the other large screens. The full list was thinned out, with hits kept by preference.

CCCC#Cc1cnc2c(c1)C(=O)N([C@@H](C)CO)C[C@@H](C)[C@H](CN(C)C(=O)CN1CCOCC1)O2	none
Clc1ccc(CSc2nnc(-c3ccco3)n2Cc2ccco2)c(Cl)c1	none
O=C(CSc1nc(-c2ccccc2)cc(=O)[nH]1)Nc1cc(C(F)(F)F)ccc1Cl	EZH2 inh 64
O=C(OCc1nc2ccccc2s1)c1ccc([N+](=O)[O-])cc1	none
Cc1cc(CSc2cc(C)c(Cl)cc2C)no1	EZH2 inh 56
O=C(CSCCO)Nc1ccc(F)cc1	none
COc1ccc(CCc2cc(OC)cc(=O)o2)cc1	EZH2 inh 52
O=C(COc1ccc(Cl)cc1)Nc1ccc2oc(-c3cccc(F)c3)nc2c1	none
Clc1ccc(SCc2csc(-c3ccsc3)n2)cc1	EZH2 inh 63
Cc1cc(C)c(NC(=O)CSc2nc3c(c(-c4ccco4)c2C#N)CCCC3)c(C)c1	none
COc1cc(/C=C/c2ccc(OC)cc2OC)cc(OC)c1	EZH2 inh 51
CCCC#Cc1cnc2c(c1)C(=O)N([C@H](C)CO)C[C@H](C)[C@H](CN(C)C(=O)CN1CCOCC1)O2	EZH2 inh 95
O=S(=O)(Cc1noc(-c2ccc(OC(F)(F)F)cc2)n1)Cc1ccco1	none
CC1(C)CC[C@]2(C(=O)O[C@@H]3O[C@H](CO)[C@@H](O)[C@H](O)[C@H]3O)CC[C@]3(C)C(=CCC4[C@@]5(C)CC[C@H](O[C@@H]6O[C@H](C(=O)O)[C@@H](O)[C@H](O)[C@H]6O)[C@@](C)(CO)C5CC[C@]43C)C2C1 (some centres undefined)	none
O=C(Nc1ccccc1C(=O)NCc1ccco1)c1ccccc1I	none
CC(C)CC#Cc1ccc2c(c1)O[C@H](CN(C)Cc1ccc(C(=O)O)cc1)[C@@H](C)CN([C@H](C)CO)S2(=O)=O	EZH2 inh 70
CCCC#Cc1cnc2c(c1)C(=O)N([C@H](C)CO)C[C@H](C)[C@@H](CN(C)C(=O)CN1CCOCC1)O2	none
COC(=O)CCCCCCC(=O)N/N=C/c1ccc(OCCCN(C)C)cc1	none
CC1(C)CC[C@]2(C(=O)O[C@@H]3O[C@H](CO)[C@@H](O)[C@H](O)[C@H]3O)CC[C@]3(C)C(=CCC4[C@@]5(C)CC[C@H](O[C@@H]6O[C@H](C(=O)O)[C@@H](O[C@@H]7O[C@H](CO)[C@@H](O)[C@H](O)[C@H]7O)[C@H](O)[C@H]6O[C@@H]6O[C@H](CO)[C@@H](O)[C@H](O)[C@H]6O)C(C)(C)C5CC[C@]43C)C2C1 (some centres undefined)	none
COc1cc(OC)cc(-c2nnc(SCC(=O)Nc3sc4c(c3C#N)CCCC4)o2)c1	EZH2 inh 68
COc1cc(C2OC[C@@H]3[C@@H](c4cc(OC)c(O)c(OC)c4)OC[C@H]23)cc(OC)c1O (some centres undefined)	none
COC(=O)C1=COC(O[C@@H]2O[C@H](CO)[C@@H](O)[C@H](O)[C@H]2O)[C@H]2[C@@H]1[C@H](OC(=O)CCc1ccc(O)cc1)C[C@]2(C)O (some centres undefined)	none
CC1CC[C@]2(C(=O)OC3OC(COC4OC(CO)C(O)C(O)C4O)C(O)C(O)C3O)CC[C@]3(C(=O)O)C(=CCC4[C@@]5(C)CC[C@H](OC6OC(C)C(O)C(O)C6O)C(C)(C)C5CC[C@]43C)C2C1C (some centres undefined)	EZH2 inh 71
COc1ccc(C(=O)Nc2ccc(CN3C(=O)[C@]4(O[C@H](CC(=O)N5Cc6ccccc6C[C@H]5CO)[C@@H]([Si](C)(C)c5ccc(OC)cc5)[C@@H]4C)c4ccccc43)cc2)cc1	none
O=C(CSC1CC(=O)N(c2ccccc2)C1=O)Nc1cccc(Cl)c1 (centres undefined)	none
CSc1nc2sc3c(c2c2nnc(SCC(=O)Nc4ccccc4)n12)CCC3	none
CCCC1=CC(=O)C(O)C1O (centres undefined)	none
Nc1ccc(C(=O)CC2(O)C(=O)Nc3ccc(F)cc32)cc1 (centres undefined)	none
C[C@H](CO)N1C[C@H](C)[C@H](CN(C)Cc2cccc(F)c2)Oc2cc(-c3ccccc3)ccc2S1(=O)=O	none
CC(C)(C)c1ccc(OCc2nnc(Sc3ccc([N+](=O)[O-])cn3)n2-c2ccccc2)cc1	none
C[C@@H]1CN([C@H](C)CO)S(=O)(=O)c2ccc(C3=CCCC3)cc2O[C@@H]1CN(C)C(=O)CC1CC1	none
Fc1ccccc1-c1nnc(SCc2ccc(Br)cc2)n1Cc1ccco1	EZH2 inh 79
COC(=O)C(NC(=O)c1ccccc1)(c1c(C)[nH]n(-c2ccccc2)c1=O)C(F)(F)F (centres undefined)	none
C[C@H](CO)N1C[C@H](C)[C@H](CN(C)Cc2ccc(-c3ccccc3)cc2)Oc2ccc(NS(=O)(=O)c3cccs3)cc2C1=O	none
COc1cc(Cl)c(C)cc1NC(=O)CSC1=C(C#N)C(c2ccccc2F)CC(=O)N1 (centres undefined)	none
Cc1nc(CSc2ncnc3sc4c(c23)CCCCC4)cs1	none
O=C(CSc1n[nH]c(-c2ccc(Cl)cc2)n1)Nc1ccc(Br)c(Cl)c1	none
CC(C(=O)Nc1cc(C(F)(F)F)ccc1Cl)n1cc([N+](=O)[O-])cn1 (centres undefined)	none
COc1ccc(C(C)=O)c(O)c1	none
Cc1ccc(S(=O)(=O)NC(C)C(=O)Nc2cccc(C(F)(F)F)c2)cc1 (centres undefined)	none
O=C(CCn1c(=S)[nH]c2c(sc3ccccc32)c1=O)NC1CCCCC1	none
CC(C)=CCN[C@H](CO)c1ccccc1	none
COc1cc(S(=O)(=O)n2cnc3cc(C)c(C)cc32)c(OC)cc1Cl	none
COc1cc2c(c(O)c1OC)C(=O)CC(c1ccc(O)cc1)O2 (centres undefined)	none
Oc1ccc(CCCCC(CCc2ccc(O)cc2)O[C@@H]2OC[C@@H](O)[C@H](O)[C@H]2O)cc1 (some centres undefined)	none
C[C@H]1O[C@@H](O[C@H]2CC[C@@]3(C)C(CC[C@]4(C)C3CC=C3C5CC(C)(C)CC[C@]5(C(=O)O)CC[C@]34C(=O)O)C2(C)C)[C@H](O)[C@@H](O)[C@H]1O (some centres undefined)	none
COc1ccc2cc(CCC(C)=O)ccc2c1	none
COc1c(O[C@@H]2O[C@H](C(=O)O)[C@@H](O)[C@H](O)[C@H]2O)cc2oc(-c3ccc(O)cc3)cc(=O)c2c1O	none
CC(C)CC#Cc1ccc2c(c1)O[C@@H](CN(C)Cc1ccccc1)[C@@H](C)CN([C@H](C)CO)S2(=O)=O	none
O=C(Oc1c(CN2CCOCC2)cc(Cl)c2cccnc12)c1ccc([N+](=O)[O-])cc1	none
COc1cc([C@H]2OC[C@H]3[C@@H]2CO[C@@H]3c2ccc(O)c(OC)c2)ccc1O	EZH2 inh 80
CC(NS(=O)(=O)c1ccccc1)C(=O)Nc1ccccc1Sc1ccccc1 (centres undefined)	none
O=C(COc1ccccc1Cl)Nc1ccc2oc(-c3ccccc3Br)nc2c1	none
O=C(CSc1nnnn1-c1ccccc1)Nc1ccc(Cl)cc1O	none
COC(=O)C1=CO[C@@H](O[C@@H]2O[C@H](CO)[C@@H](O)[C@H](O)[C@H]2O)[C@H]2[C@@H]1[C@H](OC(C)=O)C[C@]2(C)O	none
CC(C)(C)/C=N/NC(=O)CCCCCCC(=O)NO	none
Cc1cc(Cl)c(S(=O)(=O)Nc2cccc(C(F)(F)F)c2)cc1OCC(N)=O	none
CCn1c(SCC(=O)Nc2ccc(F)c(Cl)c2)nnc1-c1cccc(C)c1	none
COc1cc(OC)c2c(c1O)OC(c1ccccc1)CC2=O (centres undefined)	EZH2 inh 72
Cc1ccc(-c2csc3ncnc(SCC(=O)Nc4ccc(S(N)(=O)=O)cc4)c23)cc1	none
O=C(CSc1nnc(-c2cccc(Br)c2)n1-c1ccccc1)Nc1ccc(Cl)cc1	none
COc1ccc(C(=O)N(Cc2nc(-c3ccc(Cl)cc3)no2)C(C)C)cc1[N+](=O)[O-]	none
Cc1cccc(NC(=O)CSc2nnc(-c3ccco3)n2-c2ccccc2)c1C	none
